# Source: ChEMBL document CHEMBL4513216, “Probing the Open Global Health Chemical Diversity Library for Multistage-Active Starting Points for Next-Generation Antimalarials” (ACS Infect Dis, 2020)
# Hit rate of the full screen: of about 69,000 compounds, about 8,600 (12%) showed an effect of 50% or more. The list comes from a sample in which strong results are over-represented; it also holds similar structures and randomly drawn compounds.
# Test system: Plasmodium berghei
# Assay: Screen against P. berghei liver stage (PbLuc), transformed with Luciferase, at 10uM
# Assay type: functional, HepG2
# Conditions: tested at 10 uM
row,Structure (SMILES),INHIBITION
1,Cc1cnn(CC2CCCN2C(=O)c2ccc(-n3cccn3)nc2)c1 (stereo unspecified),16.2%
2,CC(=O)N1CCN(C(=O)CN2CCCC2c2c(C)nn(C)c2C)CC1 (stereo unspecified),50.1%
3,Cc1cnc2n(c1=O)C(CC(=O)NCc1ccccc1Cl)CS2 (stereo unspecified),6.67%
4,COc1ccc(C(N)=O)cc1NCc1nc(-c2cccs2)oc1C,68%
5,O=C1CCC(C(=O)Nc2cnn(-c3ccccc3Cl)c2)N1 (stereo unspecified),19.7%
6,Cn1nc(CN2CCCC2)c2c1CN(C(=O)c1cnccn1)CC2,43.4%
7,Oc1ccccc1-c1n[nH]c(C2CCCO2)n1 (stereo unspecified),-3.11%
8,Cc1nc(CN2C[C@H]3C[C@H](C(=O)NCC4CC4)N(C)[C@H]3C2)cs1,19.8%
9,CO[C@H]1C[C@@H](O)C12CCN(Cc1nc(C(F)(F)F)no1)CC2,41.2%
10,O=C(Cn1ccc2ccccc21)NC[C@@H]1CCCN2CCCC[C@H]12,23.5%
11,Cc1ccsc1CNC(=O)c1ccc(N2CCOC2=O)cc1,56.8%
12,Cc1cccc(CNC(=O)Nc2ccn(CCN(C)C)n2)c1,-23.8%
13,Cc1ccc(-c2nc(CN(Cc3ccco3)C3CCS(=O)(=O)C3)cs2)o1 (stereo unspecified),62.8%
14,CN(Cc1nnc2n1CCC2)C(=O)c1ccc2c(c1)OCO2,16.8%
15,Cc1nc(CN2C(=O)CCC23CCN(Cc2cccn2C)CC3)cs1,29.3%
16,Cc1cscc1C(=O)N1CCCC1CC(=O)c1cnn(C)c1 (stereo unspecified),12.7%
17,Cc1cc(CN2CC[C@H]3OCC[C@@]3(C(=O)NC(C)C)C2)no1,6.32%
18,O=C(c1cccs1)N1CCC(n2nc(-c3ccco3)ccc2=O)CC1,50.6%
19,Cc1ccccc1C1(CNC(=O)CCN2C(=O)CCC2=O)CC1,50.3%
20,COc1cc(C)c(S(=O)(=O)CC(=O)N(C)C(C)C)cc1OC,11.5%
21,CCCc1n[nH]c(C2CN(CCNS(C)(=O)=O)CCO2)n1 (stereo unspecified),-69%
22,O=C(NC[C@]12COC[C@H]1CN(C1CCOCC1)C2)c1ccco1,38.7%

row,Structure (SMILES),INHIBITION
1,CC(C)NC(=O)Cn1cc(OCc2ccc(F)cc2)c(=O)cc1CO,27.5%
2,O=C(c1ccoc1)N1Cc2cnn(CC3CC3)c2C(COCC2CC2)C1 (stereo unspecified),22.6%
3,Cn1ccnc1CN1CCN2C[C@H](Oc3cncnc3)C[C@H]2C1,-10.3%
4,CC(C)N(C)Cc1cn2c(n1)CN(Cc1ccsc1)CC2,-14.9%
5,COc1ccc(N2CCN(Cc3nc(CSC)no3)C(C)C2=O)cc1 (stereo unspecified),-0.55%
6,CCc1noc(CNC2CCCN(Cc3noc(C4CC4)n3)C2)n1 (stereo unspecified),-6.14%
7,CC1c2ncc(COc3cccnc3)n2CCN1C(=O)Cc1ccco1 (stereo unspecified),-36.3%
8,CC(C)c1nnc2n1CCN(Cc1cccc3c1OCCO3)C2,-67.8%
9,O=C1COc2cc(C(=O)NS(=O)(=O)c3ccccc3F)ccc2N1,50.4%
10,CN(CC(C)(C)C)S(=O)(=O)c1ccc(C(F)(F)F)nc1,33.7%
11,Cc1csc(N2CCN(C(=O)C(C)n3cncn3)CC2)n1 (stereo unspecified),60.5%
12,CC(C)(C)CC(NC(=O)c1nc(=O)[nH][nH]1)c1ccc(F)cc1 (stereo unspecified),22.8%
13,O=C(N1CCOCC(O)C1)C1(c2ccc(Cl)cc2)CCC1 (stereo unspecified),0.0996%
14,COc1ccc(CN2C[C@@H]3OCCN(C)[C@@H]3C2)cc1,22.9%
15,Cc1cc(C(=O)CN2CCN(c3ncccn3)CC2)c(C)n1C(C)C,26.4%
16,COC(C)(C)CNC(=O)N1CCCC1c1c(C)n[nH]c1C (stereo unspecified),82.2%
17,O=C1NCCCCC1Sc1ccccc1F (stereo unspecified),13.6%
18,CCS(=O)(=O)N1CCO[C@H]2[C@H](OCCCn3cccn3)CC[C@@H]21,-0.182%
19,CN(C)C(=O)[C@H]1C[C@H]2OCC[C@H]2N(Cc2ccc3c(c2)OCO3)C1,28.7%
20,COc1ccc(-c2cc(C3CC3)c(C#N)c(N)n2)cc1F,-60.9%
21,Cc1ccc(CN2CCC3(CCC(=O)N3CC(=O)N(C)C)CC2)s1,-29.5%
22,CC(=O)Nc1ccc(Oc2ccc(CN3CCCC3)cc2F)cc1,45.1%

row,Structure (SMILES),INHIBITION
1,CC(=O)N[C@@H]1CN(C(=O)CC2CC2)C[C@H]1O,49.9%
2,Cc1ccc(-c2nc(C(=O)NCC3CCOC3)cs2)cc1 (stereo unspecified),41.5%
3,Cc1cncc(CN2CC[C@@](O)(CNC(=O)c3c[nH]cn3)[C@H](O)C2)c1,32.7%
4,N#Cc1ccc(S(=O)(=O)NC(=O)COc2ccc3c(c2)CCC3)cc1,29.25%
5,CC(=O)N1Cc2ccccc2CC1C(=O)Nc1cc(C)ccn1 (stereo unspecified),56.5%
6,CCc1nc(C)sc1CN1CC[C@@](O)(C2CC2)[C@H](C)C1,29.7%
7,COC(=O)c1cc2c(OC)c(OC)c(OC)cc2[nH]1,32.2%
8,CC(=O)N1CCC(n2ccc(-c3cnc(N4CCOCC4)nc3)n2)CC1,17.4%
9,CN(C)C1(CNc2nccc(C3CCCC3)n2)CCOCC1,-15.3%
10,CCc1nc(CN2CCCC(N(C)CCc3cccs3)C2)no1 (stereo unspecified),56.6%
11,Cc1ccc(CN2CCCC3(CCN(S(=O)(=O)N(C)C)C3)C2)o1 (stereo unspecified),48.3%
12,Cc1ncsc1CN1C[C@@H]2CCCO[C@@H]2[C@H](Nc2ccccn2)C1,34.2%
13,CN(Cc1cccnc1)[C@@H]1CN(C(=O)NC2CC2)[C@@H]2CCCO[C@H]12,32.2%
14,Cc1ccc(S(=O)(=O)NCCNC(=O)c2cncnc2C)cc1,78.1%
15,O=C(Cc1ccccc1)N1CC[C@H]2[C@@H]1CCC(=O)N2Cc1ccncc1,3.25%
16,CNC(=O)[C@@H]1C[C@@H](N)CN1Cc1ccc2cccc(OC)c2n1,55.5%
17,COCC1CN(C(=O)c2ccoc2)Cc2cnn(CC3CCOCC3)c21 (stereo unspecified),51.4%
18,CC(=O)NCCCNC(=O)Nc1ccccc1-n1nc(C)cc1C,9.06%
19,c1csc(CN2C[C@@H]3OCCN(CC4CCCO4)[C@@H]3C2)c1 (stereo partly specified),-21.5%
20,Cn1cnnc1C1CCCN(C(=O)COc2ccccc2Cl)C1 (stereo unspecified),-37.7%
21,O=C(NC1CCCCC1)c1nnc2ccc(N3CCOCC3)cc2n1,-64.4%
22,CCc1cc(N(C)Cc2nonc2C)nc(N2CCOCC2)n1,27.7%

row,Structure (SMILES),INHIBITION
1,CC(C)N1CCOCC2(CCCN(C(=O)CCc3cccnc3)C2)C1 (stereo unspecified),35.4%
2,O=C(OCC1CCCN1)c1cccc(NC(=O)c2ccco2)c1 (stereo unspecified),-142%
3,c1nc2c(c(N3CCOCC3)n1)CCNCC2,27.5%
4,CCc1ccc(C2NCCc3cc4c(cc32)OCCO4)cc1 (stereo unspecified),51.5%
5,C[C@]1(O)CN(Cc2ncc[nH]2)CC[C@@H]1Oc1cccc(F)c1,61.9%
6,N#Cc1cccc(S(=O)(=O)NC(=O)C2CC(c3ccccc3)=NO2)c1 (stereo unspecified),33.4%
7,O=C(Nc1ccc(Cl)cn1)c1nn(C2CCS(=O)(=O)C2)c2c1CCCC2 (stereo unspecified),83.9%
8,COc1cc(C)c(S(=O)(=O)NCc2cccnc2N(C)C)c(C)c1,61.7%
9,Cn1ncc2c1NC(=O)CC2c1c(Cl)cccc1Cl (stereo unspecified),25.1%
10,CN1N=C(C(=O)NCCc2ccc(OC3CCCC3)cc2)CCC1=O,45.4%
11,CC(C)NC(=O)N1C[C@@H]2C[C@H](C(=O)NCc3ccccc3)[C@H](C1)O2,18.2%
12,CC(c1cccc(-c2ncccc2F)c1)N(C)C (stereo unspecified),-17.4%
13,CCOCC1CN(C(=O)c2ccnnc2)Cc2cnn(C)c21 (stereo unspecified),-2.35%
14,Cc1cc2[nH]c(=O)oc2cc1S(=O)(=O)N1CCCC(N(C)C)CC1 (stereo unspecified),11.6%
15,CSc1ccc(CNC(=O)Cc2c(C)n[nH]c2C)cc1,21.8%
16,Nc1ncnc2nc(C3CCN(C(=O)Cc4ccccc4)C3)ccc12 (stereo unspecified),6.3535%
17,Cc1noc(C)c1CN(C)CCc1nc(-c2cccc(Cl)c2)no1,88.1%
18,CCn1nc2c(cc1=O)CN(c1ncnc3ccsc13)CC2,93.6%
19,Cn1ncc2c(N3CCC3)nc(-c3ccncc3)nc21,-3.83%
20,Cc1nnc(CN2CCC(c3nc4cc(Cl)ccc4o3)CC2)n1C,-0.275%
21,COc1ccncc1NC(=O)c1[nH]nc(C(C)C)c1Br,31.1%
22,Cc1cnn(CCNCC(=O)Nc2ccc(Cl)cn2)c1,-106%

row,Structure (SMILES),INHIBITION
1,O=C(Nc1ccccc1OCCc1ccccn1)N1CC[C@@H](O)C1,-48.1%
2,NCCC1CN(c2nc(-c3ccccc3)nc3c2CCNC3)CCO1 (stereo unspecified),38.2%
3,NC(=O)c1ccc(-n2ccnc2-c2cccc(O)c2)cc1N1CCCC1,63.5%
4,Cc1cnc(C(=O)N2C[C@@H]3[C@@H](C2)OCC(=O)N3CC2CCCC2)cn1,-18.5%
5,CC(C#N)CSc1ccccc1NCC(=O)Nc1ccc(F)cc1 (stereo unspecified),11.1%
6,O=C([C@@H]1CCO[C@@H]2CCN(Cc3ccco3)C[C@H]21)N1CCCCO1,29.8%
7,CCCN(C(=O)c1cnccn1)c1nc2c(s1)CCc1c-2cnn1C,29.2%
8,CCc1nnc(CNc2ccc(CC(=O)N3CCSCC3)cc2)o1,84.2%
9,CCOC(=O)NC1CCCN(Cc2ccc(-n3cncn3)c(C)c2)C1 (stereo unspecified),-1.35%
10,Cc1nnc(NC(=O)NC(C)Cn2cccn2)s1 (stereo unspecified),-21.9%
11,Cc1cccc(N2CCN(CCC(=O)NCc3nnc[nH]3)CC2)c1,-10.6%
12,CNC(=O)c1cc2c(nc1NCC(C)C)CCN(CCOC)CC2,21.1%
13,Cc1nccn1-c1cccc(C2CCCN2S(=O)(=O)N(C)C)n1 (stereo unspecified),53%
14,Cc1ccc(CN2C[C@H](N3CCOCC3)[C@@H]3OCCC[C@@H]32)o1,-22.1%
15,c1cc(CN2CCC3(CC2)COC(COCC2CC2)C3)co1 (stereo unspecified),-17.1%
16,O=C(Nc1ccccc1F)N1CCN(Cc2noc(C3CC3)n2)CC1,11.8%
17,O=C([C@@H]1CCCO1)N1CCn2c(Cn3cccn3)cnc2C1,28.7%
18,COc1cccc([C@@H]2CCN(Cc3cccc(C)n3)C[C@H]2O)c1,-3.83%
